“And” between values parts separate entries of the source, which are not always exact repeats. Equal entries are not always repeated. In all, about 5,500 compounds went through this assay and about 2,000 (36%) were called active. About 18% were inconclusive and are not listed. No stated cut-off is given here; in the data, active means normalized growth mostly below about 0.91 (no sharp cut-off); inconclusive means no clear call, values can overlap the other calls; inactive means mostly above about 0.92. This is one part of the list.
Assay: chemical genetic growth profiling, strain panel (AID 1159580);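 further: tested at 20 µM; growth read once vehicle control cultures reached saturation at 30 °C; 1 = growth at the plate median or of vehicle wells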
Conditions: S. cerevisiae deletion strains, growth OD

Measured: normalized growth

CO[C@]12C[C@@H](COC(=O)c3cncc(Br)c3)CN(C)[C@@H]1Cc1cn(C)c3cccc2c13
inactive: locus YAL013W, strain DEP1, stronger effect = lower value 1.01 | locus YAL021C, strain ccr4, stronger effect = lower value 0.973 | locus YAL026C, strain drs2, stronger effect = lower value 1 | locus YAL030W, strain snc1, stronger effect = lower value 1 | locus YBL061C, strain skt5, stronger effect = lower value 0.996 | locus YBR009C, strain hhf1, stronger effect = lower value 0.991 | locus YBR021W, strain FUR4, stronger effect = lower value 0.913 | locus YBR023C, strain chs3, stronger effect = lower value 0.979 | locus YBR171W, strain sec66, stronger effect = lower value 0.983 | locus YBR229C, strain ROT2, stronger effect = lower value 1 | locus YBR231C, strain swc5, stronger effect = lower value 0.951 | locus YBR279W, strain paf1, stronger effect = lower value 0.998 | locus YCL011C, strain gbp2, stronger effect = lower value 0.983 | locus YCL016C, strain dcc1, stronger effect = lower value 0.998 | locus YCL029C, strain bik1, stronger effect = lower value 1.02 | locus YCL069W, strain vba3, stronger effect = lower value 0.998 | locus YCR088W, strain abp1, stronger effect = lower value 1 | locus YDL005C, strain med2, stronger effect = lower value 0.979 | locus YDL035C, strain GPR1, stronger effect = lower value 0.99 | locus YDL040C, strain nat1, stronger effect = lower value 0.995 | locus YDL074C, strain BRE1, stronger effect = lower value 0.978 | locus YDL101C, strain DUN1, stronger effect = lower value 1.01 | locus YDL134C, strain PPH21, stronger effect = lower value 0.995 | locus YDL185W, strain tfp1, stronger effect = lower value 1 | locus YDL192W, strain arf1, stronger effect = lower value 1.01 | locus YDR001C, strain nth1, stronger effect = lower value 0.994 | locus YDR069C, strain doa4, stronger effect = lower value 0.966 | locus YDR101C, strain arx1, stronger effect = lower value 1 | locus YDR137W, strain rgp1, stronger effect = lower value 1.12 | locus YDR150W, strain NUM1, stronger effect = lower value 0.999 | locus YDR159W, strain sac3, stronger effect = lower value 1.01 | locus YDR162C, strain NBP2, stronger effect = lower value 1 | locus YDR195W, strain ref2 0.943 | locus YDR297W, strain sur2, stronger effect = lower value 0.987 | locus YDR318W, strain mcm21, stronger effect = lower value 1 | locus YDR334W, strain swr1, stronger effect = lower value 1 | locus YDR335W, strain msn5, stronger effect = lower value 0.986 | locus YDR388W, stronger effect = lower value 1 | locus YDR392W, strain spt3, stronger effect = lower value 0.93 | locus YDR502C, strain sam2, stronger effect = lower value 1 | locus YEL003W, strain gim4, stronger effect = lower value 0.988 | locus YEL037C, strain rad23, stronger effect = lower value 0.995 | locus YEL061C, strain CIN8 (second series), stronger effect = lower value 0.987 | locus YEL061C, strain CIN8, stronger effect = lower value 0.997 | locus YER015W, strain faa2, stronger effect = lower value 0.996 | locus YER016W, strain bim1, stronger effect = lower value 1 | locus YER110C, stronger effect = lower value 1.01 | locus YER111C, strain swi4, stronger effect = lower value 1.01 | locus YER155C, strain BEM2 (second series), stronger effect = lower value 0.912 | locus YER155C, strain BEM2, stronger effect = lower value 0.998 | locus YER167W, strain BCK2, stronger effect = lower value 1 | locus YFR010W, strain ubp6, stronger effect = lower value 0.99 | locus YGL078C, strain dbp3, stronger effect = lower value 1 | locus YGL086W, strain mad1, stronger effect = lower value 1 | locus YGL167C, strain pmr1, stronger effect = lower value 0.996 | locus YGL173C, strain kem1, stronger effect = lower value 0.989 | locus YGL227W, strain vid30, stronger effect = lower value 0.994 | locus YGL240W, strain doc1, stronger effect = lower value 0.95 | locus YGL248W, strain PDE1, stronger effect = lower value 1.01 | locus YGL253W, strain hxk2, stronger effect = lower value 0.998 | locus YGR078C, strain PAC10, stronger effect = lower value 0.974 | locus YGR135W, strain pre9, stronger effect = lower value 0.993 | locus YGR229C, strain SMI1, stronger effect = lower value 1 | locus YGR252W, strain gcn5, stronger effect = lower value 0.869 | locus YHR013C, strain ard1, stronger effect = lower value 1.02 | locus YHR027C, strain rpn1, stronger effect = lower value 0.988 | locus YHR030C, strain SLT2, stronger effect = lower value 1.01 and 0.979 | locus YHR079C, strain IRE1 (second series), stronger effect = lower value 1.01 | locus YHR079C, strain IRE1, stronger effect = lower value 0.957 | locus YHR094C, strain hxt1, stronger effect = lower value 1 | locus YHR129C, strain ARP1, stronger effect = lower value 1.02 | locus YHR142W, strain chs7, stronger effect = lower value 1.01 | locus YHR200W, strain rpn10, stronger effect = lower value 1 | locus YIL066C, strain RNR3, stronger effect = lower value 1 | locus YIL073C, strain SPO22, stronger effect = lower value 1 | locus YIL125W, strain kgd1, stronger effect = lower value 1.01 | locus YIR030C, strain dcg1, stronger effect = lower value 1.01 | locus YJL092W, strain hpr5, stronger effect = lower value 1 | locus YJL095W, strain BCK1 (second series), stronger effect = lower value 1 | locus YJL095W, strain BCK1, stronger effect = lower value 0.996 and 0.967 | locus YJL115W, strain asf1, stronger effect = lower value 0.991 | locus YJL129C, strain trk1, stronger effect = lower value 0.982 | locus YJL134W, strain LCB3, stronger effect = lower value 1 | locus YJL154C, strain vps35, stronger effect = lower value 0.981 | locus YJL164C, strain tpk1, stronger effect = lower value 0.997 | locus YJL166W, strain qcr8, stronger effect = lower value 0.972 | locus YJL168C, strain set2, stronger effect = lower value 1 | locus YJL187C, strain SWE1 (second series), stronger effect = lower value 1.01 | locus YJL187C, strain SWE1, stronger effect = lower value 0.996 | locus YJR043C, strain POL32, stronger effect = lower value 1.01 | locus YJR066W, strain TOR1, stronger effect = lower value 0.897

Reference: PubChem BioAssay AID1159580 (chemical genetic matrix, 2015)
